# Test results from PubChem BioAssay AID1159580 (chemical genetic matrix, 2015).
# The whole screen tested about 5,500 compounds, of which about 2,000 (36%) were called active. Roughly 18% stayed inconclusive and do not appear here. Some of the results follow. Values without a mark were called inactive. Cut-off read from the data, not from the text of the source: active = normalized growth mostly below about 0.91 (no sharp cut-off); inconclusive = no clear call, values can overlap the other calls; inactive = mostly above about 0.92.
# Experiment: chemical genetic growth profiling, strain panel (AID 1159580);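 note: tested at 20 µM; growth read once vehicle control cultures reached saturation at 30 °C; 1 = growth at the plate median or of vehicle wells; lower values mean less growth of the strain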
# Settings: S. cerevisiae deletion strains, growth OD
# [1] = locus YAR019C, strain CDC15, hits give low values
# [2] = locus YBL105C, strain PKC1, hits give low values
# [3] = locus YBR135W, strain CKS1, hits give low values
# [4] = locus YBR136W, strain MEC1, hits give low values
# [5] = locus YBR160W, strain CDC28, hits give low values
# [6] = locus YDL017W, strain CDC7, hits give low values
# [7] = locus YDL028C, strain MPS1, hits give low values
# [8] = locus YDL101C, strain DUN1, hits give low values
# [9] = locus YDL108W, strain KIN28, hits give low values
# [10] = locus YDL132W, strain cdc53, hits give low values
# [11] = locus YDL214C, strain PRR2, hits give low values
# [12] = locus YDR052C, strain DBF4, hits give low values
# [13] = locus YDR054C, strain cdc34, hits give low values
# [14] = locus YDR226W, strain ADK1, hits give low values
# [15] = locus YDR477W, strain SNF1, hits give low values
# [16] = locus YER123W, strain YCK3, hits give low values
# [17] = locus YER133W, strain GLC7, hits give low values
# [18] = locus YFL009W, strain cdc4, hits give low values
# [19] = locus YFL029C, strain CAK1, hits give low values
# [20] = locus YFR003C, strain YPI1, hits give low values
# [21] = locus YFR019W, strain FAB1, hits give low values
# [22] = locus YFR028C, strain CDC14, hits give low values
# [23] = locus YGR040W, strain KSS1, hits give low values
# [24] = locus YGR052W, strain FMP48, hits give low values
# [25] = locus YGR092W, strain DBF2, hits give low values
# [26] = locus YHR030C, strain SLT2, hits give low values
# [27] = locus YHR079C, strain IRE1, hits give low values
# [28] = locus YHR082C, strain KSP1, hits give low values
# [29] = locus YHR205W, strain SCH9, hits give low values
# [30] = locus YIL147C, strain SLN1, hits give low values
# [31] = locus YJL095W, strain BCK1, hits give low values
# [32] = locus YJL128C, strain PBS2, hits give low values
# [33] = locus YJL157C, strain FAR1, hits give low values
# [34] = locus YJR016C, strain ILV3, hits give low values
# [35] = locus YJR066W, strain TOR1 (second series), hits give low values
# [36] = locus YJR066W, strain TOR1, hits give low values
# [37] = locus YKL048C, strain ELM1, hits give low values
# [38] = locus YKL067W, strain YNK1, hits give low values
# [39] = locus YKL101W, strain HSL1, hits give low values
# [40] = locus YKL193C, strain SDS22, hits give low values
# [41] = locus YKL203C, strain TOR2, hits give low values
# [42] = locus YLR113W, strain HOG1, hits give low values
# [43] = locus YLR133W, strain CKI1, hits give low values
# [44] = locus YLR403W, strain SFP1, hits give low values
# [45] = locus YML070W, strain DAK1, hits give low values
# [46] = locus YMR001C, strain CDC5, hits give low values
# [47] = locus YMR205C, strain PFK2 (second series), hits give low values
# [48] = locus YMR277W, strain FCP1, hits give low values
# [49] = locus YNL006W, strain LST8, hits give low values
# [50] = locus YNL020C, strain ARK1, hits give low values
# [51] = locus YNL161W, strain CBK1, hits give low values
# [52] = locus YNL183C, strain NPR1, hits give low values
# [53] = locus YNL207W, strain RIO2, hits give low values
# [54] = locus YNL222W, strain SSU72, hits give low values
# [55] = locus YNL307C, strain MCK1 (second series), hits give low values
# [56] = locus YOL078W, strain AVO1, hits give low values
# [57] = locus YOL136C, strain PFK27, hits give low values
# [58] = locus YOR061W, strain CKA2, hits give low values
# [59] = locus YOR119C, strain RIO1, hits give low values
# [60] = locus YOR231W, strain MKK1, hits give low values
# [61] = locus YOR329C, strain SCD5, hits give low values
# [62] = locus YPL031C, strain PHO85, hits give low values
# [63] = locus YPL153C, strain RAD53, hits give low values
# [64] = locus YPL204W, strain HRR25, hits give low values
# [65] = locus YPL209C, strain IPL1, hits give low values
# [66] = locus YPL256C, strain CLN2, hits give low values
# [67] = locus YPR025C, strain CCL1, hits give low values
# [68] = locus YPR106W, strain ISR1, hits give low values
# [69] = locus YPR111W, strain DBF20, hits give low values
# [70] = strain NNK1, hits give low values
# [71] = strain TSCII, hits give low values
compound,measurement,setting,value
Cc1nc(-c2ccccn2)nc(N(C)Cc2ccccc2)c1Cl,normalized growth,[1],0.951
same,normalized growth,[2],0.961
same,normalized growth,[3],0.967
same,normalized growth,[4],0.955
same,normalized growth,[5],0.968
same,normalized growth,[6],0.962
same,normalized growth,[7],0.956
same,normalized growth,[8],0.962
same,normalized growth,[9],0.951
same,normalized growth,[10],0.961
same,normalized growth,[11],0.997
same,normalized growth,[12],0.965
same,normalized growth,[13],0.948
same,normalized growth,[14],0.956
same,normalized growth,[15],0.971
same,normalized growth,[16],0.93
same,normalized growth,[17],0.975
same,normalized growth,[18],0.953
same,normalized growth,[19],0.94
same,normalized growth,[20],0.963
same,normalized growth,[21],1
same,normalized growth,[22],0.976
same,normalized growth,[23],0.964
same,normalized growth,[24],1.04
same,normalized growth,[25],0.863
same,normalized growth,[26],0.932
same,normalized growth,[27],0.95
same,normalized growth,[28],0.998
same,normalized growth,[29],0.954
same,normalized growth,[30],0.952
same,normalized growth,[31],0.966
same,normalized growth,[32],0.973
same,normalized growth,[33],0.972
same,normalized growth,[34],0.969
same,normalized growth,[35],0.958
same,normalized growth,[36],0.952
same,normalized growth,[37],0.982
same,normalized growth,[38],0.97
same,normalized growth,[39],0.945
same,normalized growth,[40],0.96
same,normalized growth,[41],1.01
same,normalized growth,[42],1
same,normalized growth,[43],0.968
same,normalized growth,[44],0.959
same,normalized growth,[45],0.966
same,normalized growth,[46],0.956
same,normalized growth,[47],0.981
same,normalized growth,[48],0.964
same,normalized growth,[49],0.975
same,normalized growth,[50],0.973
same,normalized growth,[51],0.964
same,normalized growth,[52],1
same,normalized growth,[53],0.959
same,normalized growth,[54],0.96
same,normalized growth,[55],0.922
same,normalized growth,[56],0.96
same,normalized growth,[57],0.963
same,normalized growth,[58],0.941
same,normalized growth,[59],0.991
same,normalized growth,[60],0.994
same,normalized growth,[61],0.955
same,normalized growth,[62],0.952
same,normalized growth,[63],0.943
same,normalized growth,[64],0.938
same,normalized growth,[65],0.958
same,normalized growth,[66],0.985
same,normalized growth,[67],0.963
same,normalized growth,[68],0.974
same,normalized growth,[69],0.976
same,normalized growth,[70],0.979
same,normalized growth,[71],0.953
Cc1nc(-c2ccccn2)nc(SCc2ccccc2)c1Cl,normalized growth,[1],0.946
same,normalized growth,[2],0.945
same,normalized growth,[3],0.941
same,normalized growth,[4],0.94
same,normalized growth,[5],0.954
same,normalized growth,[6],0.949
same,normalized growth,[7],0.939
same,normalized growth,[8],0.942
same,normalized growth,[9],0.94
same,normalized growth,[10],0.93
same,normalized growth,[11],0.844
same,normalized growth,[12],0.94
same,normalized growth,[13],0.922
same,normalized growth,[14],0.942
same,normalized growth,[15],0.849
same,normalized growth,[16],0.747
same,normalized growth,[17],0.826
same,normalized growth,[18],0.935
same,normalized growth,[19],0.935
same,normalized growth,[20],0.943
same,normalized growth,[21],0.887
same,normalized growth,[22],0.94
same,normalized growth,[23],0.829
same,normalized growth,[24],0.853
same,normalized growth,[25],0.705
same,normalized growth,[26],0.843 (active)
same,normalized growth,[27],0.766
same,normalized growth,[28],0.849
same,normalized growth,[29],0.86
same,normalized growth,[30],0.935
same,normalized growth,[31],0.862
same,normalized growth,[32],0.927
same,normalized growth,[33],0.798
same,normalized growth,[34],0.936
same,normalized growth,[35],0.786
same,normalized growth,[36],0.792
same,normalized growth,[37],0.96
same,normalized growth,[38],0.849
same,normalized growth,[39],0.875
same,normalized growth,[40],0.937
same,normalized growth,[41],0.869
same,normalized growth,[42],0.802 (active)
same,normalized growth,[43],0.876
same,normalized growth,[44],0.772
same,normalized growth,[45],0.816
same,normalized growth,[46],0.942
same,normalized growth,[47],0.864
same,normalized growth,[48],0.941
same,normalized growth,[49],0.94
same,normalized growth,[50],0.827
same,normalized growth,[51],0.942
same,normalized growth,[52],0.826
same,normalized growth,[53],0.921
same,normalized growth,[54],0.943
same,normalized growth,[55],0.807
same,normalized growth,[56],0.938
same,normalized growth,[57],0.834
same,normalized growth,[58],0.815
same,normalized growth,[59],0.843
same,normalized growth,[60],0.819
same,normalized growth,[61],0.946
same,normalized growth,[62],0.791
same,normalized growth,[63],0.793
same,normalized growth,[64],0.834
same,normalized growth,[65],0.952
same,normalized growth,[66],0.934
same,normalized growth,[67],0.942
same,normalized growth,[68],0.95
same,normalized growth,[69],0.955
same,normalized growth,[70],0.945
same,normalized growth,[71],0.933
